Assay results taken from PubChem BioAssay.
For part of these data: Potency and affinity values are given separately. Active and inactive are the calls of the source.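 Rule for the calls, unless noted: active = fitted half-maximal concentration within 10 nM to 100 µM, steepness 0.5 to 2, significant signal drop, low assay interference; inactive = the rest.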

Legend:
[1] = biological target: Cell division control protein 42 homolog (Homo sapiens) (UniProt P60953); experiment: inhibition of fluorescent GTP binding to constitutively active Cdc42 – biochemical, multiplex bead flow cytometry, Bodipy-FL-GTP, dose response (AID 1333;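 active = fitted half-maximal concentration within the tested dose range, moderate curve steepness, a statistically real signal drop, and little compound fluorescence or tag-binding interference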)
[2] = biological target: Cell division control protein 42 homolog (Homo sapiens) (UniProt P60953); experiment: inhibition of fluorescent GTP binding to wildtype Cdc42 – biochemical, multiplex bead flow cytometry, Bodipy-FL-GTP, dose response (AID 1334;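 active = fitted half-maximal concentration within the tested range, moderate curve steepness, significant signal drop, and little compound fluorescence or bead-linkage interference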); details: bead-based flow cytometry, Bodipy-FL-GTP binding to GST-Cdc42; at 100 µM (top of the series) unless noted
[3] = biological target: GTPase HRas (Homo sapiens) (UniProt P01112); experiment: Ras wt fluorescent GTP loading blockade – biochemical, wildtype, multiplex bead flow cytometry, dose response (AID 1335); details: bead-based flow cytometry, Bodipy-GTP binding to GST-Ras; at 100 µM (top of the series) unless noted
[4] = system: Ras-related protein Rab-7a (dog), GTP binding; experiment: blockers of fluorescent GTP binding to Rab7 – biochemical, wildtype, multiplex bead flow cytometry, dose response (AID 1336; call rule not given here)
[5] = biological target: Ras-related C3 botulinum toxin substrate 1 (Homo sapiens) (UniProt P63000); experiment: inhibition of wildtype Rac1 nucleotide loading – biochemical, multiplex bead flow cytometry, dose response (AID 1340;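 active = dose curve with midpoint inside tested range, moderate steepness, plateau gap beyond fit error, low compound glow and bead-link interference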); details: GST-Rac1 beads, Bodipy-FL-GTP binding; at 100 µM (top of the series) unless noted
[6] = biological target: GTPase HRas (Homo sapiens) (UniProt P01112); experiment: blockade of GTP loading onto mutant Ras – biochemical, activated mutant, multiplex bead flow cytometry, dose response (AID 1341;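 active = dose-response curve with midpoint inside the tested range, moderate steepness, significant amplitude and little compound fluorescence or bead-attachment interference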;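 note: GST-tagged constitutively activated Ras mutant immobilized on beads and multiplexed with other GTPases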)

Cell division control protein 42 homolog (Homo sapiens), sequence (P60953 whole entry, looked up): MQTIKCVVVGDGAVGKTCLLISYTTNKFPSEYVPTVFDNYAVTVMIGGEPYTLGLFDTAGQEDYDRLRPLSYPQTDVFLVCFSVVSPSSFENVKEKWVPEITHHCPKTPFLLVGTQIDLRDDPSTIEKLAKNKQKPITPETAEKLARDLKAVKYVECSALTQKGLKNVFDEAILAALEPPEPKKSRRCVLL
GTPase HRas (Homo sapiens), sequence (P01112 whole entry, looked up): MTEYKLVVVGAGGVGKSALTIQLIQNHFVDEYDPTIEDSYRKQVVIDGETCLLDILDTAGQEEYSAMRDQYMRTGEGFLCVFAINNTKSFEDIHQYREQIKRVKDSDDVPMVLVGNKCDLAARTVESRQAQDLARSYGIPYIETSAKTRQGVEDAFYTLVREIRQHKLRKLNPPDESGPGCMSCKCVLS

Cc1ccc(NCC(=O)c2ccccc2)cc1Cl
outcome [1]: inactive
fluorescence, percent of control (lower = inhibition) [2]: 36.3%
GTP binding, percent of control [3]: 80.6%
outcome [4]: inactive
GTP binding signal, raw median fluorescence (lower = inhibition) (MCF (arbitrary fluorescence units)) [5]: 256
outcome [6]: inactive

Cc1nc(NC(=O)/C=C/c2ccc(Cl)cc2Cl)sc1C(=O)N(C)C
outcome [1]: inactive
fluorescence, percent of control (lower = inhibition) [2]: 45%
GTP binding, percent of control [3]: 61.1%
outcome [4]: inactive
GTP binding signal, raw median fluorescence (lower = inhibition) (MCF (arbitrary fluorescence units)) [5]: 182
outcome [6]: inactive

Cc1ccccc1OCCn1cc(C(=O)O)c2ccccc21
outcome [1]: inactive
fluorescence, percent of control (lower = inhibition) [2]: 96.9%
GTP binding, percent of control [3]: 131%
outcome [4]: inactive
GTP binding signal, raw median fluorescence (lower = inhibition) (MCF (arbitrary fluorescence units)) [5]: 83.8
outcome [6]: inactive

CC(C)(C)C(=O)c1sc2nc(-c3cccs3)cc(C(F)(F)F)c2c1N
outcome [1]: inactive
fluorescence, percent of control (lower = inhibition) [2]: 86.4%
GTP binding, percent of control [3]: 182%
outcome [4]: inactive
GTP binding signal, raw median fluorescence (lower = inhibition) (MCF (arbitrary fluorescence units)) [5]: 194
outcome [6]: inactive

Cc1ccc(OCCn2c(SCCC(=O)O)nc3ccccc32)cc1
outcome [1]: inactive
fluorescence, percent of control (lower = inhibition) [2]: 61.3%
GTP binding, percent of control [3]: 88.9%
outcome [4]: inactive
GTP binding signal, raw median fluorescence (lower = inhibition) (MCF (arbitrary fluorescence units)) [5]: 34.5
outcome [6]: inactive

O=C(O)c1ccc(CSCc2ccccc2)o1
outcome [1]: inactive
fluorescence, percent of control (lower = inhibition) [2]: 62.4%
GTP binding, percent of control [3]: 91.5%
outcome [4]: inactive
GTP binding signal, raw median fluorescence (lower = inhibition) (MCF (arbitrary fluorescence units)) [5]: 41.9
outcome [6]: inactive

C=CC#CC[N+]1(CC#Cc2ccccc2)CCOCC1
outcome [1]: inactive
fluorescence, percent of control (lower = inhibition) [2]: 97.9%
GTP binding, percent of control [3]: 95.4%
outcome [4]: inactive
GTP binding signal, raw median fluorescence (lower = inhibition) (MCF (arbitrary fluorescence units)) [5]: 537
outcome [6]: inactive

Cc1ccc(Nc2n[nH]c(C)c2[N+](=O)[O-])c(C)c1
outcome [1]: inactive
fluorescence, percent of control (lower = inhibition) [2]: 52.6%
GTP binding, percent of control [3]: 65.8%
outcome [4]: inactive
GTP binding signal, raw median fluorescence (lower = inhibition) (MCF (arbitrary fluorescence units)) [5]: 194
outcome [6]: inactive

C/C(=N\Nc1ccc(S(N)(=O)=O)cc1[N+](=O)[O-])c1ccc2c(c1)OCO2
outcome [1]: inactive
fluorescence, percent of control (lower = inhibition) [2]: 36.3%
GTP binding, percent of control [3]: 79.8%
outcome [4]: inactive
GTP binding signal, raw median fluorescence (lower = inhibition) (MCF (arbitrary fluorescence units)) [5]: 220
outcome [6]: inactive

O=C(COn1nnc2ccc(Cl)cc21)NCc1ccccc1
outcome [1]: inactive
fluorescence, percent of control (lower = inhibition) [2]: 89.6%
GTP binding, percent of control [3]: 154%
outcome [4]: inactive
GTP binding signal, raw median fluorescence (lower = inhibition) (MCF (arbitrary fluorescence units)) [5]: 183
outcome [6]: inactive

CCOc1ccc(-n2c(SCC(=O)NC(C)CC)nc3n[nH]c(C)c3c2=N)cc1 (stereo not given)
outcome [1]: inactive
fluorescence, percent of control (lower = inhibition) [2]: 38.4%
GTP binding, percent of control [3]: 48.1%
outcome [4]: inactive
GTP binding signal, raw median fluorescence (lower = inhibition) (MCF (arbitrary fluorescence units)) [5]: 0
outcome [6]: inactive

Cn1c(=O)n(Cc2ccc(F)cc2)c(=O)c2c1nc1n2CCN1Cc1ccco1
outcome [1]: inactive
fluorescence, percent of control (lower = inhibition) [2]: 31.2%
GTP binding, percent of control [3]: 68.1%
outcome [4]: inactive
GTP binding signal, raw median fluorescence (lower = inhibition) (MCF (arbitrary fluorescence units)) [5]: 164
outcome [6]: inactive

O=C(O)c1ccccc1C(=O)OCc1ccc(F)cc1F
outcome [1]: inactive
fluorescence, percent of control (lower = inhibition) [2]: 89.8%
GTP binding, percent of control [3]: 106%
outcome [4]: inactive
GTP binding signal, raw median fluorescence (lower = inhibition) (MCF (arbitrary fluorescence units)) [5]: 72.5
outcome [6]: inactive

CCOC(=O)c1ccc(Nc2nc(C(=O)OCC)nc3ccccc23)cc1
outcome [1]: inactive
fluorescence, percent of control (lower = inhibition) [2]: 66.3%
GTP binding, percent of control [3]: 128%
outcome [4]: inactive
GTP binding signal, raw median fluorescence (lower = inhibition) (MCF (arbitrary fluorescence units)) [5]: 159
outcome [6]: inactive

COc1cc(/C=N\NC(=O)CNC(=O)C2COc3ccccc3O2)ccc1O (stereo not given)
outcome [1]: inactive
fluorescence, percent of control (lower = inhibition) [2]: 51.5%
GTP binding, percent of control [3]: 62.3%
outcome [4]: inactive
GTP binding signal, raw median fluorescence (lower = inhibition) (MCF (arbitrary fluorescence units)) [5]: 191
outcome [6]: inactive

Cc1ccc(-c2nnc3c4ccccc4c(C)nn23)cc1S(=O)(=O)N1CCN(CCO)CC1
outcome [1]: inactive
fluorescence, percent of control (lower = inhibition) [2]: 38.3%
GTP binding, percent of control [3]: 86.6%
outcome [4]: inactive
GTP binding signal, raw median fluorescence (lower = inhibition) (MCF (arbitrary fluorescence units)) [5]: 238
outcome [6]: inactive

Cc1ccc(NC(=O)Nc2ccnc(-c3cccnc3)n2)cc1
outcome [1]: inactive
fluorescence, percent of control (lower = inhibition) [2]: 36.6%
GTP binding, percent of control [3]: 73.3%
outcome [4]: inactive
GTP binding signal, raw median fluorescence (lower = inhibition) (MCF (arbitrary fluorescence units)) [5]: 162
outcome [6]: inactive

Cc1ccc([N+](=O)[O-])cc1-c1ccc(/C=C(\C#N)c2[nH]nc(N)c2C#N)o1
outcome [1]: inactive
fluorescence, percent of control (lower = inhibition) [2]: 32.4%
GTP binding, percent of control [3]: 72.8%
outcome [4]: inactive
GTP binding signal, raw median fluorescence (lower = inhibition) (MCF (arbitrary fluorescence units)) [5]: 221
outcome [6]: inactive

CC(C)(C)NC(=O)c1ccc2nsnc2c1
outcome [1]: inactive
fluorescence, percent of control (lower = inhibition) [2]: 52.7%
GTP binding, percent of control [3]: 66.2%
outcome [4]: inactive
GTP binding signal, raw median fluorescence (lower = inhibition) (MCF (arbitrary fluorescence units)) [5]: 213
outcome [6]: inactive

O=C(CSc1ccc2nnc(-c3ccccn3)n2n1)Nc1ccc2c(c1)OCO2
outcome [1]: inactive
fluorescence, percent of control (lower = inhibition) [2]: 39.5%
GTP binding, percent of control [3]: 53.4%
outcome [4]: inactive
GTP binding signal, raw median fluorescence (lower = inhibition) (MCF (arbitrary fluorescence units)) [5]: 120
outcome [6]: inactive

Cc1ccc(CNCc2c(C)[nH]c(C)c2C(=O)O)cc1
outcome [1]: inactive
fluorescence, percent of control (lower = inhibition) [2]: 64.4%
GTP binding, percent of control [3]: 88.9%
outcome [4]: inactive
GTP binding signal, raw median fluorescence (lower = inhibition) (MCF (arbitrary fluorescence units)) [5]: 34.6
outcome [6]: inactive

Cc1cccc(C)c1NC(=O)CSc1ccc([N+](=O)[O-])cn1
outcome [1]: inactive
fluorescence, percent of control (lower = inhibition) [2]: 85.9%
GTP binding, percent of control [3]: 97.1%
outcome [4]: inactive
GTP binding signal, raw median fluorescence (lower = inhibition) (MCF (arbitrary fluorescence units)) [5]: 246
outcome [6]: inactive

N#CC(C#N)=C(Nc1ccc(F)cc1)SCc1cccc(Br)c1
outcome [1]: inactive
fluorescence, percent of control (lower = inhibition) [2]: 45.8%
GTP binding, percent of control [3]: 61.7%
outcome [4]: inactive
GTP binding signal, raw median fluorescence (lower = inhibition) (MCF (arbitrary fluorescence units)) [5]: 181
outcome [6]: inactive

COc1ccc(CN2C(=O)/C(=C/c3ccc(-c4ccc(Cl)c(C(=O)O)c4)o3)SC2=S)cc1
outcome [1]: inactive
fluorescence, percent of control (lower = inhibition) [2]: 32.2%
GTP binding, percent of control [3]: 56%
outcome [4]: inactive
GTP binding signal, raw median fluorescence (lower = inhibition) (MCF (arbitrary fluorescence units)) [5]: 142
outcome [6]: inactive

COc1cccc(C2CC(c3ccccc3)=NN2S(=O)(=O)c2ccc(C)cc2)c1OC (stereo not given)
outcome [1]: inactive
fluorescence, percent of control (lower = inhibition) [2]: 93.3%
GTP binding, percent of control [3]: 141%
outcome [4]: inactive
GTP binding signal, raw median fluorescence (lower = inhibition) (MCF (arbitrary fluorescence units)) [5]: 311
outcome [6]: inactive

C/C(=N\Nc1cc(C)nc(-c2ccccc2)n1)c1cccc([N+](=O)[O-])c1
outcome [1]: inactive
fluorescence, percent of control (lower = inhibition) [2]: 33.6%
GTP binding, percent of control [3]: 77.8%
outcome [4]: inactive
GTP binding signal, raw median fluorescence (lower = inhibition) (MCF (arbitrary fluorescence units)) [5]: 193
outcome [6]: inactive

CCOC(=O)Cn1nnnc1C(CC)N(Cc1cccs1)Cc1cc2cc(C)ccc2[nH]c1=O (stereo not given)
outcome [1]: inactive
fluorescence, percent of control (lower = inhibition) [2]: 96.4%
GTP binding, percent of control [3]: 186%
outcome [4]: inactive
GTP binding signal, raw median fluorescence (lower = inhibition) (MCF (arbitrary fluorescence units)) [5]: 194
outcome [6]: inactive

CCn1cc(C(=O)O)c(=O)c2cc(F)c(N/N=C/c3ccccc3[N+](=O)[O-])cc21
outcome [1]: inactive
fluorescence, percent of control (lower = inhibition) [2]: 32.3%
GTP binding, percent of control [3]: 44%
outcome [4]: inactive
GTP binding signal, raw median fluorescence (lower = inhibition) (MCF (arbitrary fluorescence units)) [5]: 110
outcome [6]: inactive

OC(CN1CCN(Cc2ccc3c(c2)OCO3)CC1)c1c[nH]c2ccccc12 (stereo not given)
outcome [1]: inactive
fluorescence, percent of control (lower = inhibition) [2]: 36.1%
GTP binding, percent of control [3]: 78.7%
outcome [4]: inactive
GTP binding signal, raw median fluorescence (lower = inhibition) (MCF (arbitrary fluorescence units)) [5]: 281
outcome [6]: inactive

COc1ccccc1OCCn1cc(C(=O)O)c2ccc(Cl)cc21
outcome [1]: inactive
fluorescence, percent of control (lower = inhibition) [2]: 57%
GTP binding, percent of control [3]: 201%
outcome [4]: inactive
GTP binding signal, raw median fluorescence (lower = inhibition) (MCF (arbitrary fluorescence units)) [5]: 61.4
outcome [6]: inactive
